PubChem BioAssay (Tox21)
Where “and” joins values, the source holds several entries; their conditions need not be identical. Equal entries are not always repeated. Results filed as inconclusive are left out. The source holds several records for some structures; these can differ, active in one and inactive in another. Calls of active or inactive are those of the source. Calls follow the shape of the dose curve; as a rule, active = well fitted curve in the direction sought with a large enough effect in the repeat runs; inconclusive = weak or mixed curves; inactive = no such curve, though single readings can be large; an effect the other way counts as inactive or inconclusive.

Legend:
[1] = A CellTox Green Cytotoxicity Assay to monitor cytotoxicity in HEK293 cells - 32 hour (AID 1224881); also: nearly all actives have a fitted effect of over 40% in size; also: potency is read from the fitted curve at half-maximal effect
Method in brief: (§1)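 Cells (HEK293, 600/well) and dye reagent are dispensed together. After 5 h at 37 C, 23 nL compound is pinned in. Plates stay at 37 C for 40 h with fluorescence read at 0h, 8h, 16h, 24h, 32h and 40h.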

[2] = A CellTox Green Cytotoxicity Assay to monitor cytotoxicity in HepG2 cells - 0 hour (AID 1224882); also: nearly all actives have a fitted effect of over 35% in size; also: potency is read from the fitted curve at half-maximal effect
Method in brief: (§2)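 Cells and non-lytic dye reagent are dispensed together (600 HepG2 cells/well) and incubated 5 h before DMSO compound transfer. Kinetic fluorescence is then recorded in the same wells during 40 h at 37 C.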

[3] = A CellTox Green Cytotoxicity Assay to monitor cytotoxicity in HepG2 cells - 32 hour (AID 1224883); also: nearly all actives have a fitted effect of over 50% in size; also: potency is read from the fitted curve at half-maximal effect
Method in brief: as §2

[4] = A CellTox Green Cytotoxicity Assay to monitor cytotoxicity in HEK293 cells - 8 hour (AID 1224884); also: nearly all actives have a fitted effect of over 35% in size; also: potency is read from the fitted curve at half-maximal effect
Method in brief: as §1

[5] = qHTS RealTime-Glo MT Cell Viability Assay in HepG2 cells - 16 hour (AID 1224885); also: nearly all actives have a fitted effect of over 50% in size
Method in brief: (§3)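 HepG2 cells were seeded at 600 cells/well together with NanoLuc luciferase and a cell-permeant prosubstrate, preincubated 5 h at 37 C/5% CO2, then pin-dosed with compounds in DMSO. Nonlytic luminescence from viable cells was read at each time point.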

[6] = qHTS RealTime-Glo MT Cell Viability Assay in HEK293 cells - 24 hour (AID 1224886); also: nearly all actives have a fitted effect of over 50% in size; also: potency is read from the fitted curve at half-maximal effect
Method in brief: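 HEK293 cells were seeded at 600 cells/well together with NanoLuc luciferase and cell-permeant prosubstrate, preincubated 5 h at 37 C/5% CO2, then given compound in DMSO by pintool. Luminescence from viable-cell prosubstrate reduction was read repeatedly over 40 h.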

[7] = qHTS RealTime-Glo MT Cell Viability Assay in HEK293 cells - 8 hour (AID 1224887); also: nearly all actives have a fitted effect of over 50% in size; also: potency is read from the fitted curve at half-maximal effect
Method in brief: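 Real-time viability in HEK293: signal arises when living cells convert a prosubstrate for NanoLuc in the medium, so luminescence tracks viable cell number. Compound (23 nL, DMSO) added 5 h post-seeding; kinetic reads at 0–40 h, 37 C.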

[8] = A CellTox Green Cytotoxicity Assay to monitor cytotoxicity in HEK293 cells - 16 hour (AID 1224888); also: nearly all actives have a fitted effect of over 35% in size
Method in brief: as §1

[9] = qHTS RealTime-Glo MT Cell Viability Assay in HepG2 cells - 0 hour (AID 1224889); also: nearly all actives have a fitted effect of over 50% in size; also: potency is read from the fitted curve at half-maximal effect
Method in brief: as §3

[10] = A CellTox Green Cytotoxicity Assay to monitor cytotoxicity in HepG2 cells - 8 hour (AID 1224890); also: nearly all actives have a fitted effect of over 45% in size; also: potency is read from the fitted curve at half-maximal effect
Method in brief: as §2

Measured: Potency

CCCCOCCOP(=O)(OCCOCCCC)OCCOCCCC
inactive: all assays above

CCc1cccc(CC)c1N(COC)C(=O)CCl
inactive: all assays above

O=P(O)(O)CCCl
inactive: all assays above

C1=Cc2cccc3cccc1c23
active: [1] 49 µM
inactive: all other assays above

C[C@]12CCC(=O)C[C@@H]1CC[C@@H]1[C@@H]2CC[C@]2(C)[C@@H](O)CC[C@@H]12
active: [6] 21.6 µM
38.4 µM (active) and inactive: [1]
not listed: [9]
inactive: all other assays above

O=C(O)C(F)(F)C(F)(F)C(F)(F)C(F)(F)C(F)(F)C(F)(F)C(F)(F)F
inactive: all assays above

Nc1ccc(Cl)c(Cl)c1
inactive: all assays above

Nc1c(Cl)cc([N+](=O)[O-])cc1Cl
inactive: all assays above

Nc1ccc(-c2ccccc2)cc1
7.11 µM (active) and inactive: [6]
inactive: all other assays above

O=[N+]([O-])c1c(Cl)c(Cl)c(Cl)c(Cl)c1Cl
21.8 µM (active) and inactive: [1]
inactive: all other assays above

Oc1cc(Cl)ccc1Cl
inactive: all assays above

CCCCC(CC)COC(=O)c1ccc(C(=O)OCC(CC)CCCC)c(C(=O)OCC(CC)CCCC)c1 (stereo unspecified)
inactive: all assays above

COc1ccc(C=O)cc1
inactive: all assays above

CCOC(=O)C(C)OC(=O)c1cc(Oc2ccc(C(F)(F)F)cc2Cl)ccc1[N+](=O)[O-] (stereo unspecified)
30.7 µM (active) and inactive: [6]
active: [7] 30.7 µM
inactive: all other assays above

CCC(CC)Nc1c([N+](=O)[O-])cc(C)c(C)c1[N+](=O)[O-]
inactive: all assays above

O=C(Nc1ccc(Br)cc1)c1cc(Br)cc(Br)c1O
inactive and 43.6 µM (active): [2] | [10]
38.9 µM (active) and inactive: [1]
active: [3] 19.4 µM and 27.5 µM and 21.3 µM | [9] 21.8 µM
inactive: [5] | [6] | [7]
inactive and 38.9 µM (active): [4]

CC(C)c1ccc(CO)cc1
inactive: all assays above

COP(=O)(OC)OC
24.7 µM (active) and inactive: [3]
39.2 µM (active) and inactive: [4]
inactive: all other assays above

CCN(CC)C(=O)SCc1ccc(Cl)cc1
inactive: all assays above

CCN(CC)N=O
inactive: all assays above

C=CCc1ccc(OC)cc1
inactive: all assays above

Nc1cccnc1
inactive: all assays above

N#Cc1cc(Br)c(O)c(Br)c1
inactive: all assays above

Cc1ccccc1[N+](=O)[O-]
inactive: all assays above

COc1ccc(C(CN(C)C)C2(O)CCCCC2)cc1 (stereo unspecified)
inactive: all assays above

CCOC(=S)S
inactive: all assays above

CC(C)C(=O)OCC(C)(C)C(OC(=O)C(C)C)C(C)C (stereo unspecified)
inactive: all assays above

C#C[C@]1(O)CC[C@H]2[C@@H]3CCC4=CC(=O)CC[C@]4(C)[C@H]3CC[C@@]21C
active: [1] 49 µM
not listed: [9]
inactive: all other assays above

CNC(=O)N(C)c1nnc(C(C)(C)C)s1
inactive: all assays above

NCc1cccnc1
inactive: all assays above

O=C(O)CC[N+](=O)[O-]
inactive: all assays above

CCCCN(CCCC)N=O
inactive: all assays above

CCC(=O)O[C@H]1CC[C@H]2[C@@H]3CCC4=CC(=O)CC[C@]4(C)[C@H]3CC[C@]12C
active: [1] 19.5 µM and 19 µM | [3] 43.6 µM | [6] 21.9 µM and 23.9 µM | [7] 38.9 µM | [9] 7.76 µM | [10] 43.6 µM
34.7 µM (active) and inactive: [4]
inactive: [2] | [5]

c1cc(OCC2CO2)ccc1Cc1ccc(OCC2CO2)cc1 (stereo unspecified)
inactive: all assays above

Nc1ccncc1
inactive: all assays above
